# GRP78 ERSR act – induces the endoplasmic reticulum stress response in human glioma cells | U87-MG GRP78 promoter luciferase reporter, 16 h | Potency, µM, for the others: at the top dose activation, usual class: activators | 420,000 compounds, 0.02% hits; active = well fitted activation curve with a large enough effect; inconclusive = small, poorly fitted or top-dose-only effect; inactive = no such curve, though single readings can be large or run the other way; also: potency is read from the fitted curve at half-maximal effect; series mostly up to about 76 µM; % of control where 0% means no effect; nearly all actives have a fitted effect of over 35% in size
#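 ERSR induction read as luciferase luminescence (Bright-Glo, 10 min at room temperature) in stably transfected human U87-MG glioma cells exposed to compounds for 16 h, using GRP78 as sensor.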
# Akt phos inh – inhibitors of Akt phosphorylation | Neuro2A IGF-stimulated pAkt S473 HTRF, 20 min; active compounds read low | activity change, % for hits at 50 µM | 360,000 compounds, 0.32% hits | AID 651550; in the data active = activity change below about -80%; inconclusive = mostly about -51% to -80%; also: % is scaled to controls: 0 for no effect and ±100 for the full control effect
#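 Single-point screen (50 µM final compound) in Neuro2A cells stimulated 20 min with 6 nM IGF at 37 deg C. After lysis, Ser473-phosphorylated Akt read by HTRF (ex 330 nm, em 615/665 nm) as the 665/615 ratio.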
# hERG WT inh – blocks the wildtype human KCNH2 potassium channel; Q12809; U2OS, BacMam KCNH2, thallium flux FluxOr; active compounds read low; activity change, % at 1.84 µM; 340,000 compounds, 0.37% hits;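 active = maximum activity change below -70%; inconclusive = maximum activity change between -70% and -50%; inactive = maximum activity change above -50%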; also: % is scaled to controls: 0 for no effect and ±100 for the full control effect
#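 U2OS cells were transduced with wild-type KCNH2 virus (2.03 x 10^8 / mL) for 4 h at room temperature, then cultured overnight at 37 C. Thallium flux was read with FluxOr dye. Rate constants were normalized to DMSO controls.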
# gsp agonist – gsp mutant agonism; Potency, µM (doses to about 76.9 µM), for the others: at the highest dose activation (cAMP increase), usual class: activators; 340,000 compounds, 0.13% hits; gsp mutant cells, cAMP HTRF, 30 min; AID 624287; active = well fitted activation curve with a large enough effect; inconclusive = small, poorly fitted or top-dose-only effect, or another doubt; inactive = no such curve, though single readings can be large or run the other way; cell line not stated here;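 also: phosphodiesterase inhibitor Ro 20-1724 added with compounds to block cAMP breakdown; potency is read from the fitted curve at half-maximal effect; nearly all actives have a fitted effect of over 60% in size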
#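 Cells in DMEM/10% FBS with G418 were pretreated with compounds in DMSO plus […] (300 uM stock) for 30 min at 37C. cAMP was measured by HTRF (cAMP-d2 plus anti-cAMP antibody-K) after 30 min at room temperature.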
# KCNH2 3.1 block – blocks the human KCNH2 3.1 channel isoform; U2OS KCNH2 3.1, thallium flux FluxOr; active compounds read low; activity change, % (tested at about 1.8 µM); 340,000 compounds, 0.95% hits; AID 720553;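 active = maximum activity change below -70%; inconclusive = maximum activity change from -70% to -50%; inactive = maximum activity change above -50%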;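 also: thallium influx rate constant from kinetic fluorescence after stimulation buffer; % is scaled to controls: 0 for no effect and ±100 for the full control effect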
#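 Normalized rate constant (relative to positive and negative DMSO controls) derived from a 2 min kinetic fluorescence read after stimulation; U2OS cells expressing the 3.1 isoform via virus at 1.77 x 10^8 /mL.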
# gsp antag – antagonizes gsp, the McCune-Albright syndrome mutation; gsp-mutant cells, cAMP HTRF, 30 min; Potency, µM (top dose mostly 76.9 µM), without a hit: top-dose activity change, negative = inhibition, hits mostly inhibitors; 340,000 compounds, 0.4% hits; calls by dose curve; cell line not stated here;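 also: intracellular cAMP measured with PDE inhibitor Ro 20-1724 present during compound exposure; potency is read from the fitted curve at half-maximal effect; % is scaled to controls: 0 for no effect and ±100 for the full control effect; nearly all actives have a fitted effect of over 65% in size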
#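 HTRF cAMP measurement after 30 min RT detection following 30 min, 37C compound treatment alongside […] (added as 300 uM solution) in G418-selected cells seeded at 2000/well and grown 16–24 h.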
# The depositor's hits bear a star; i = inactive; ? = inconclusive; · = no result given; [ ] = remark or other dose. The list is not random: actives were taken first. Their share in the collection is about 1.6%.
SMILES,GRP78 ERSR act,Akt phos inh,hERG WT inh,gsp agonist,KCNH2 3.1 block,gsp antag
Cc1cc(OCC(O)CN2CCc3ccccc3C2)ccc1Cl (stereo not given),-4.9%,i,9.5,-29.3%,-79.8*,15.9%
O=C1C(=O)N(CCCN2CCOCC2)C(c2ccc(F)cc2)/C1=C(\O)c1ccc2c(c1)OCCO2 (stereo not given),10.0%,i,-1.4,31.6µM*,-16.1,39.4%
Cc1cc(C)nc(SCc2nnc(SCC(=O)Nc3ccc(C)c(C)c3)n2Cc2ccco2)n1,-2.7%,-109.7%*,2.2,18.9%,-2.9,-13.6%
COc1ccc(-c2sc3ccccc3c2/C=C/c2ccc(OC)c(OC)c2)cc1,3.1%,i,8.4,?,-13.5,6.3%
CS(=O)(=O)Nc1ccc(C2=NN(C(=O)c3ccco3)C(c3cccc(F)c3)C2)cc1 (stereo not given),7.0%,i,16.4,-22.9%,·,?
Nc1[nH]c(=S)[nH]c(=O)c1-c1ccccc1,-1.7%,i,-182.9*,13.0%,6.9,-15.1%
COc1ccc2nc(SCC(=O)N3CCCCCC3)c(C#N)cc2c1,6.3%,i,2.6,-36.6%,-88.3*,?
C=CCn1c(SCC(=O)Nc2sccc2C(N)=O)nc2ccc(Cl)cc2c1=O,4.6%,i,1.6,13.2%,-8.0,-30.0%
Cc1ccc([N+](=O)[O-])cc1NC(=O)CCCOc1ccccc1,-3.2%,i,3.4,1.9%,-109.6*,10.7%
O=C(Nc1c(-c2ccccc2)nc2sccn12)c1ccccc1,0.0%,-106.1%*,-7.0,-1.7%,-33.5,2.3%
CC(C)C[C@@H](NC(=O)[C@H](Cc1ccccc1)NC(=O)c1cnccn1)B(O)O,-4.5%,·,·,·,·,·
CC(C)Oc1ccc(C(=O)Nc2cccc(S(=O)(=O)N3CCCC3)c2)cc1,2.6%,i,14.6,14.8%,-125.3*,?
CCCCNc1c(-c2cccc(-c3cc(C(C)=O)cs3)c2)nc2cc(C)ccn12,-6.1%,i,-19.3,21.7%,-70.6*,31.6µM*
O=C(CN1C(=O)NC(Cc2c[nH]c3ccccc23)C1=O)Nc1ccccc1Br (stereo not given),-2.5%,i,28.1,?,-8.3,8.6%
O=C1COc2ccc(S(=O)(=O)N3CCN(c4ccccc4)CC3)cc2N1,0.2%,i,-1.8,25.1%,1.9,1.9%
Cc1cccc(CSc2ncccc2C(=O)O)c1,0.1%,i,-87.0*,15.1%[15.4 µM],4.8,-16.3%
CCCCOc1ccc(/C=N/NC(=O)c2nnn(-c3nonc3N)c2CN2CCCCCC2)cc1,-4.3%,i,-0.8,12.8%,-80.5*,-21.5%
Fc1ccc(CSc2ccc3nnc(-c4cccs4)n3n2)cc1,-0.2%,i,-0.4,12.4%,-5.0,31.6µM*
O=C(Oc1ccc(N(Cc2cccs2)C2=NS(=O)(=O)c3ccccc32)cc1)c1ccc(Cl)cc1,-1.9%,i,?,-4.0%,-99.1*,-10.5%
O=[N+]([O-])c1ccc(Oc2ccc(N=C=S)cc2)cc1,-4.0%,·,·,·,·,·
Cc1ccc(NC(=O)C(C)N2CCc3ccccc3C2)cc1 (stereo not given),1.5%,i,-4.3,-4.9%,-114.5*,-7.3%
Cc1ccccc1NS(=O)(=O)c1cc(C(=O)N2CCc3ccccc3C2)ccc1C,-5.7%,i,-1.2,-31.1%,-6.6,-41.5%
Cc1cccc(CSc2ccc3nnc(-c4cccs4)n3n2)c1,-2.2%,i,·,-3.3%,-5.1,-24.4%
COC(=O)c1c(OCc2ccccn2)cc(=O)n2c1CCN(Cc1cccc(C(F)(F)F)c1)CC2,0.2%,·,·,·,·,·
CC(C)N1[N]C(=C2C=c3cc(O)ccc3=N2)c2c(N)ncnc21,-6.3%,·,·,·,·,·
SMILES,GRP78 ERSR act,Akt phos inh,hERG WT inh,gsp agonist,KCNH2 3.1 block,gsp antag
CC(C)N1C[C@@H](Sc2ccccn2)C[C@H]1C(=O)Nc1ccc2c(c1)Nc1ccccc1CC2,-0.8%,·,·,·,·,·
CCC(C)(C)C(=O)Nc1cc([N+](=O)[O-])ccc1Cl,-4.9%,i,-3.0,-46.6%,12.2,15.3%
CCOc1ccc2nc(N(CCN(C)C)C(=O)c3cc4ccccc4cc3OC)sc2c1,-4.0%,i,?,4.5%,4.3,1.3%
C=C1CCN([C@@H](Cc2ccccc2)C(=O)NCc2ccccc2)S(=O)(=O)c2ccccc21,-3.5%,i,2.5,-65.8%,-10.8,-5.0%
CSc1cc(/C=N/O)c(SC)s1,-2.0%,-116.3%*,-0.9,-3.3%,-5.9,2.0%
CC(=O)Nc1ccc(S(=O)(=O)Nc2cc(C)on2)cc1,-3.3%,·,·,·,·,·
Cc1ccc(C(=O)CSc2nnc(COc3ccccc3)o2)cc1,-8.9%,i,9.4,-20.5%[15.4 µM],-10.3,-12.9%
COc1cc(C(=O)N(C)CC2CCN(CCc3cccc(C(F)(F)F)c3)CC2)ccc1C,-3.4%,i,-1.5,-2.7%,-71.9*,-6.7%
COc1ccccc1N1CCN(c2nc(CNC(=O)c3ccc4c(c3)OCO4)nc3ccccc23)CC1,-3.9%,·,·,·,·,·
COC(=O)[C@@H]1CC[C@H](C)[C@@H](c2ccc(C)cc2)N1C(=O)c1ccc(/C=N\OC[C@@H](C)[C@H](OCc2ccccc2)C(C)C)cc1,-2.0%,·,·,·,·,·
Cc1ccc(/C=C/C(=O)NC(=S)Nc2ccc(S(=O)(=O)Nc3cc(C)on3)cc2)cc1,-1.3%,i,-36.7,0.1%,3.1,35.5µM*
Cc1cc(/C=C(\C#N)C(=O)NCCc2c[nH]c3ccccc23)c(C)n1C,-2.2%,i,-10.8,-19.9%,-46.8,?
O=C(CN(c1ccccc1)S(=O)(=O)c1ccccc1)N1CCN(Cc2ccc3c(c2)OCO3)CC1,-0.6%,i,42.0,0.0%,-3.3,-17.0%
CCOC(=O)C1(CCOc2ccccc2)CCN(Cc2cccc(OC)c2O)CC1,-1.8%,i,-102.1*,-102.4%,-112.8*,-0.7%
COc1ccc(-c2ccc3c(c2)S(=O)(=O)c2cccc(C(=O)NC4CCCC4)c2C3=O)cc1OC,-3.4%,i,6.0,-1.7%,15.3,-5.4%
O=C(Cn1nc(-c2ccccc2)ccc1=O)Nc1ccc(-n2cnnn2)cc1,-4.3%,i,8.9,2.6%[15.4 µM],-3.6,44.7µM*
CN(C)S(=O)(=O)c1cccc(NC(=S)N/N=C/c2cc(Br)ccc2O)c1,-4.7%,i,-6.6,-4.0%[15.4 µM],-6.9,50.1µM*
COCCn1c(SCC(=O)NCc2ccc3c(c2)OCO3)nnc1-c1c[nH]c2ccccc12,-2.3%,i,-149.2*,-21.2%,-215.3*,0.7%
O=C(OCc1ccc([N+](=O)[O-])cc1)c1cc(S(=O)(=O)N2CCCCC2)ccc1N1CCOCC1,-3.5%,i,-92.7*,?,-80.2*,-1.9%
O=C(NCC1(N2CCOCC2)CCCC1)c1cnn(-c2nccc(-c3cccs3)n2)c1C1CC1,-3.2%,·,·,·,·,·
COc1cc(OC)c(OC)cc1CN1CCN(Cc2cccn2C)CC1,-1.6%,i,-121.8*,-15.8%,10.4,9.0%
O=C(C[N+]12CN3CN(CN(C3)C1)C2)c1ccc(O)c(O)c1,-4.4%,·,·,·,·,·
Cc1ccc(C(=O)O/N=C/c2c(Cl)n(C)c3ccccc23)cc1,-1.5%,-104.8%*,-3.9,6.3%,-0.6,9.3%[15.4 µM]

# Screening data as filed in PubChem BioAssay.
